# esBAF inh = SWI/SNF esBAF complex inhibition | mouse ES cells, Bmi1-luciferase knock-in reporter, 24 h; 100% = twice the neutral-well signal | reporter increase, % at 12.5 µM | 2% of 350,000 active | AID 602393; in the data active means activation above about 40%;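 further: a rise in the Bmi1 reporter signal indicates esBAF inhibition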
# MITF TRPM1 inh = MITF TRPM1 promoter inhibition in SK-MEL-5 cells | SK-MEL-5 TRPM1 promoter luciferase, 24 h | inhibition, % at 12.5 µM | 0.83% of 330,000 active | AID 488899;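 active means mean inhibition across replicates of 60% or more, whatever share of single replicates reaches that level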
# MITF act = MITF TRPM1 promoter activation in melanoma cells | SK-MEL-5 TRPM1-promoter luciferase, 24 h; % of positive control, neutral wells = 0 | activation, % at 12.5 µM | 0.75% of 300,000 active | AID 588334;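 active means mean activation of at least 80% with every replicate also reaching 80%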
# PAX8 reporter = inhibitors of PAX8 transcriptional activity in RMG-I cells | 1.2% of 360,000 active | RMG-I TPO-luciferase reporter, SteadyGlo, 24 h | inhibition, % at 12.6 µM | AID 652154;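 active means mean replicate inhibition at least 60% with every replicate also reaching 60%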;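 further: luciferase light reporting Pax8 driven TPO promoter activity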
# Wnt bcat act = Wnt/beta-catenin pathway activation; Wnt/beta-catenin reporter cell assay, activator, plate reader; AID 743398; activation, % at 9.35 µM; 1.2% of 300,000 active; in the data active means activation above about 30%, passing the limit was not always enough
# EWS-Fli inh = inhibitors of EWS/Fli oncoprotein transcriptional activity | 0.67% of 350,000 active | inhibition, % at 12.6 µM | A673 NR0B1-luciferase reporter, viability-normalised | AID 651661;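 active means mean inhibition of at least 50% after viability correction, with every replicate also passing that limit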;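 further: firefly luciferase signal divided by Alamar Blue viability fluorescence both relative to DMSO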
# A number is an active result; 0 = inactive; - = not tested or not shown. This is a sample that favours compounds with a hit; in the whole collection about 4% have one here.
SMILES,esBAF inh,MITF TRPM1 inh,MITF act,PAX8 reporter,Wnt bcat act,EWS-Fli inh
C[C@H]1CN([C@@H](C)CO)C(=O)Cc2cc(NC(=O)CCCCCC(=O)Nc3ccccc3N)ccc2O[C@@H]1CN(C)Cc1ccc(-c2ccccc2)cc1,0,-,-,0,-,0
CNC[C@@H]1Oc2ncc(C#CC3(O)CCCC3)cc2C(=O)N([C@@H](C)CO)C[C@@H]1C,0,-,-,0,-,0
Cc1ccc(NC(=O)c2cc(C)on2)cc1,0,0,96.8,-,-,-
COCC(=O)N1CC2(CCN(C(=O)c3ccccn3)CC2)c2c(n(C)c3cc(OC)ccc23)[C@H]1CO,-,-,-,0,-,0
Nc1c(C(=O)N2CCCCC2)sc2nc3c(cc12)CCCC3,54,0,0,0,0,0
CNC[C@@H]1OCCCC[C@H](C)Oc2ccc(NC(=O)c3ccncc3)cc2C(=O)N([C@@H](C)CO)C[C@H]1C,0,-,-,0,-,0
O=C(NCc1ccccc1)c1c[nH]c2ccc(S(=O)(=O)Nc3ccc4c(c3)OCCO4)cc2c1=O,0,0,0,-,0,-
CN1CCc2c(sc3c2C(=O)NC(c2cccc(OC(=O)c4cccs4)c2)N3)C1 (stereo not drawn),42,-,-,0,0,0
COc1ccc(-c2csc(Nc3cccnc3)n2)cc1OC,0,0,-,0,0,-
CCN(CC)S(=O)(=O)c1ccc(NC(=S)NC(=O)CC(C)C)cc1,-,0,0,0,0,0
CCn1c(SCC(=O)c2ccc(Cl)cc2)nnc1-c1ccoc1C,0,0,0,0,0,-
O=C(NC1CCCC1)c1cc(-c2ccc(F)cc2)on1,0,0,0,0,0,0
Cc1ccc(C(=O)CSc2nc(C(C)C)nc3ccccc23)cc1,0,0,0,0,36,0
COc1ccc(S(=O)(=O)Nc2ccc3c(c2)C(=O)N([C@@H](C)CO)C[C@@H](C)[C@@H](CN(C)Cc2ccc(Cl)c(Cl)c2)OCCCC[C@@H](C)O3)cc1,-,-,-,0,-,0
C/C(=N\NC(=O)c1ccccc1OCc1ccc(F)cc1)c1ccccn1,0,70,0,0,0,0
COc1ccc(/C=N/NC(=O)c2[nH]nc3c2CCc2ccccc2-3)cc1OC,-,0,0,0,0,53.4
O=S(=O)(c1ccccc1F)N1CC[C@@H]2[C@@H](CO)Nc3ccc(C4=CCCCC4)cc3[C@@H]21,0,-,-,83,-,0
C[C@@H]1CN([C@@H](C)CO)C(=O)c2cc(NC(=O)Nc3ccc(C(F)(F)F)cc3)ccc2O[C@@H](C)CCCCO[C@H]1CN(C)S(=O)(=O)c1ccccc1,0,-,-,0,-,0
O=C(Nc1ccccc1)OCC1COC(c2ccccc2)(c2ccccc2)O1 (stereo not drawn),-,0,0,0,49,0
CCc1ccc(Nc2ncc3c(n2)CC(C)(C)CC3=O)cc1,-,0,102,0,57,0
CCC[C@H](CN[C@@H](CNC)[C@H](C)O)NCCc1ccc(OC)cc1,0,0,0,0,0,0
CN(C)C(=O)c1ccc(-c2ccc([C@@H]3[C@@H](CO)N4C(=O)CN(C(=O)C5CCCC5)C[C@@H]34)cc2)cc1,-,-,-,0,-,0
O=C(C[C@H]1C=C[C@@H](NC(=O)Cc2cccnc2)[C@@H](CO)O1)Nc1ccccc1,0,-,-,0,-,0
CC1=NN(c2ccccc2)C(=O)/C1=C/c1c(O)n(-c2ccc(F)cc2)[nH]c1=O,55,0,0,0,0,-
C[C@@H]1CCCCO[C@H](CN(C)Cc2ccc(C(F)(F)F)cc2)[C@@H](C)CN([C@@H](C)CO)C(=O)c2cc(NC(=O)Nc3ccc4c(c3)OCO4)ccc2O1,0,-,-,65.2,-,0
C[C@@H]1CCCCO[C@H](CN(C)Cc2ccc(C(F)(F)F)cc2)[C@H](C)CN([C@@H](C)CO)C(=O)c2cc(NC(=O)Nc3ccccc3)ccc2O1,0,-,-,74.8,-,0
C[C@@H]1CN([C@H](C)CO)C(=O)c2cc(-c3ccccc3F)cnc2O[C@H]1CN(C)Cc1cccc(F)c1,0,-,-,0,-,0
CS/C(Nc1cc(Cl)ccc1Cl)=C(/C#N)C(=O)c1ccco1,0,0,-,0,37,0
Cn1cccc1C(=O)OCc1cc(-c2ccco2)on1,82.8,0,98.5,0,0,0
